The results in this text go back to PMC7862700, “An all-to-all approach to the identification of sequence-specific readers for epigenetic DNA modifications on cytosine”.

Test in all cases: DAPPL (digital affinity profiling via proximity ligation, sequencing); 10 mM Tris-HCl pH 7.5, 50 mM NaCl, 1 mM DTT, 4% glycerol, room temperature, 30 min; GST-TFs on glutathione beads, 16-mer random dsDNA library, 0.1% formaldehyde crosslink after washing; high values mean tight binding
The target in one experiment is T1, FEV (Homo sapiens, UniProt Q99581 1-238).
T1 sequence: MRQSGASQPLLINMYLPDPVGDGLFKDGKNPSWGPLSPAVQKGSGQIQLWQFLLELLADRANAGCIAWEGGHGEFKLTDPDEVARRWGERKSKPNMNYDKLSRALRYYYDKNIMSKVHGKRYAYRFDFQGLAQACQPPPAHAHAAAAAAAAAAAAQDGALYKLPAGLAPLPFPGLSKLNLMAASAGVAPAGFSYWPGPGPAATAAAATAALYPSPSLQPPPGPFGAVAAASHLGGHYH
Particulars: protein: recombinant; tags: N-terminal GST; dsDNA, one strand shown. A digest of the protocol:
(§1)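 Binding signal is given per hexamer as its read frequency for a factor divided by its frequency in the tag-only sample. GST-fused human transcription factors were expressed in yeast, captured on glutathione beads, barcoded with DNA and pooled with that sample, then incubated with 200 nmole of a 16-mer random double-stranded DNA library in Tris/NaCl/DTT/glycerol buffer for 30 min at room temperature. The pools were then washed, crosslinked, proximity-ligated, amplified by PCR and sequenced on an Illumina NextSeq500.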

The target in another experiment is ETV5 (Homo sapiens, UniProt P41161 1-510). Particulars: protein: recombinant; tags: N-terminal GST; dsDNA, one strand shown. An outline of the steps:
as §1

For a further experiment, the target named is HSF1 (Homo sapiens, UniProt Q00613 1-529). Particulars: protein: recombinant; tags: N-terminal GST; chain copies: 3; dsDNA, one strand shown. An outline of the steps: as §1
The next experiment addresses T2, SPIC (Homo sapiens, UniProt Q8N5J4 1-248).
T2 sequence: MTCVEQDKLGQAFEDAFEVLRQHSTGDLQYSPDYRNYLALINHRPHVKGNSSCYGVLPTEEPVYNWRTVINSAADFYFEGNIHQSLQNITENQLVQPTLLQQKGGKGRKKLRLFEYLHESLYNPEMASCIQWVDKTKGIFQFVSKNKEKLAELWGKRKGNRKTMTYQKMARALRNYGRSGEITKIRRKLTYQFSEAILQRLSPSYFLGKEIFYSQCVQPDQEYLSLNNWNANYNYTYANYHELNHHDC
Particulars: protein: recombinant; tags: N-terminal GST; dsDNA, one strand shown. A digest of the protocol:
as §1

The target in the next experiment is ELF4 (Homo sapiens, UniProt Q99607 1-663). Particulars: protein: recombinant; tags: N-terminal GST; dsDNA, one strand shown. An outline of the steps:
as §1

For a further experiment, the target named is T3, ELK4 (Homo sapiens, UniProt P28324-2 1-405).
T3 sequence: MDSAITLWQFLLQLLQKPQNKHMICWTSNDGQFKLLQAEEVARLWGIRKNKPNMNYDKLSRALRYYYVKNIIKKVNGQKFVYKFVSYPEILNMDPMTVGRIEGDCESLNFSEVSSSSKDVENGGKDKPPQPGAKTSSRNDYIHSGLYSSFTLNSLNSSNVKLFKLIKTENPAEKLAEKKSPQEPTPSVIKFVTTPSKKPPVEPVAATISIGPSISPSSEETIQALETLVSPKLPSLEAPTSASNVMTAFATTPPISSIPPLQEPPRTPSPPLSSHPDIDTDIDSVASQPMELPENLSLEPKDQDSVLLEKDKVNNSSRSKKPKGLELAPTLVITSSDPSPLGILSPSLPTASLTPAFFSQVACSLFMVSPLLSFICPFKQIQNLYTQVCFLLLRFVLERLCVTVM
Particulars: protein: recombinant; tags: N-terminal GST; dsDNA, one strand shown. A digest of the protocol: as §1

The target of a further experiment is T4, ETV2 (Homo sapiens, UniProt O00321 1-342).
T4 sequence: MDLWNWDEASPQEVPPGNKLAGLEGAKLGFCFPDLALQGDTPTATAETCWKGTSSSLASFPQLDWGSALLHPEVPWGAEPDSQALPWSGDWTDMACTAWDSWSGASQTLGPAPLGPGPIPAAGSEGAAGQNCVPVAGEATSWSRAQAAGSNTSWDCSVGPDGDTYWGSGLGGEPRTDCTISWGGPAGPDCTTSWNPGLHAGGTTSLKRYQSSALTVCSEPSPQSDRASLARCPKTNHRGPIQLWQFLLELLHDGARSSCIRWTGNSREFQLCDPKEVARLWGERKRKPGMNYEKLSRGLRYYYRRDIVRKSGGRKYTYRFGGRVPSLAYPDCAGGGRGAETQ
Particulars: protein: recombinant; tags: N-terminal GST; dsDNA, one strand shown. An outline of the steps:
as §1

The next experiment addresses T5, ELF3 (Homo sapiens, UniProt P78545 1-371).
T5 sequence: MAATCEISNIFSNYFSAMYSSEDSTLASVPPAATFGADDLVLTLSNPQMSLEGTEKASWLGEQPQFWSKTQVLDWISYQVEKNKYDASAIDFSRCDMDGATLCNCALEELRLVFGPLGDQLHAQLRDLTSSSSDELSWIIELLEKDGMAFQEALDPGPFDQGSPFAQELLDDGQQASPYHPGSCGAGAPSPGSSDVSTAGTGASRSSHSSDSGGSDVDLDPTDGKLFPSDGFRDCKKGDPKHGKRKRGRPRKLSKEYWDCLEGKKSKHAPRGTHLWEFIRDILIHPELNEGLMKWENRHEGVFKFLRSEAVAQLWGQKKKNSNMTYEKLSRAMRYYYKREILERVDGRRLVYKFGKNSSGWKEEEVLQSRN
Particulars: protein: recombinant; tags: N-terminal GST; dsDNA, one strand shown. An outline of the steps:
as §1

A further experiment addresses CRX (Homo sapiens, UniProt O43186 1-299). Particulars: protein: recombinant; tags: N-terminal GST; dsDNA, one strand shown. A digest of the protocol: as §1
In the next experiment the target is ETV1 (Homo sapiens, UniProt P50549 1-477). Particulars: protein: recombinant; tags: N-terminal GST; dsDNA, one strand shown. A digest of the protocol:
as §1

The target in another experiment is T6, ERF (Homo sapiens, UniProt P50548 1-548).
T6 sequence: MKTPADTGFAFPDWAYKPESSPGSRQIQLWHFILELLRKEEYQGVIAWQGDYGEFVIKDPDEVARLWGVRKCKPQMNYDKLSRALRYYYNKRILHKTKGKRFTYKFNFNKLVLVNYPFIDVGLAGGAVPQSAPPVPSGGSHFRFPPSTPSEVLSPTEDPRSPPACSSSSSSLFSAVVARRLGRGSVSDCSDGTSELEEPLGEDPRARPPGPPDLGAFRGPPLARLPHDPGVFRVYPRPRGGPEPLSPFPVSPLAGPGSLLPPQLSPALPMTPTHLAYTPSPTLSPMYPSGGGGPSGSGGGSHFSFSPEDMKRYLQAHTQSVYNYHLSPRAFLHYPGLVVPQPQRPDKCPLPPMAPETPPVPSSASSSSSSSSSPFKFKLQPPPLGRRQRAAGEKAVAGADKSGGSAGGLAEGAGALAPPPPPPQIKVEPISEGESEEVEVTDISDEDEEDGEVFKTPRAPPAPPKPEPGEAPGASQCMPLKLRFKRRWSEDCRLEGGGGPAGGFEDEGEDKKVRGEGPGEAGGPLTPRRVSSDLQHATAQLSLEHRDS
Particulars: protein: recombinant; tags: N-terminal GST; dsDNA, one strand shown. A digest of the protocol: as §1

For the next experiment, the target named is T7, ETV3L (Homo sapiens, UniProt Q6ZN32 1-361).
T7 sequence: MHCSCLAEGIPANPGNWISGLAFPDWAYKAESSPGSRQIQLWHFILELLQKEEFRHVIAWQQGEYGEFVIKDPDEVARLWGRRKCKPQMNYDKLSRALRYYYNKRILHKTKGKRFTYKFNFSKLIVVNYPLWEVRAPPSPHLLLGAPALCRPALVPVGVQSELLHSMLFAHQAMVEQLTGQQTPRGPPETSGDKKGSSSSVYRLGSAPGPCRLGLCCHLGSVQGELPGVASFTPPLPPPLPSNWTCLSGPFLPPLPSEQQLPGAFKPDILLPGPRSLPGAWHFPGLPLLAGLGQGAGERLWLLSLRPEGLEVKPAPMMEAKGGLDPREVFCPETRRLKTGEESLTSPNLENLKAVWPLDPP
Particulars: protein: recombinant; tags: N-terminal GST; dsDNA, one strand shown. A digest of the protocol: as §1

In a further experiment the target is T8, ETS2 (Homo sapiens, UniProt P15036 1-469).
T8 sequence: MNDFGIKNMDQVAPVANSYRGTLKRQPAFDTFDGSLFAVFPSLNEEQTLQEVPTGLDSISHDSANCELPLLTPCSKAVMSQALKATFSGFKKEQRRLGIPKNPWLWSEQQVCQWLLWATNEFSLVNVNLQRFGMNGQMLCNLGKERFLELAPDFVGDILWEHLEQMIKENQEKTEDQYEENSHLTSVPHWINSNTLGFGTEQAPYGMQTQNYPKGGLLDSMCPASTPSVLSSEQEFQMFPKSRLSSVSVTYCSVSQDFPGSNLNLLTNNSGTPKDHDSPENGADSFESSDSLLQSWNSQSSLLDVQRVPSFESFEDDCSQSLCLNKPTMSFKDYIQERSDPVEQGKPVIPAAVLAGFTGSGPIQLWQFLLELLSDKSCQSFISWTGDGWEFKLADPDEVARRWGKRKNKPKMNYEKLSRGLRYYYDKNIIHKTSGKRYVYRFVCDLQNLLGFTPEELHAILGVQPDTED
Particulars: protein: recombinant; tags: N-terminal GST; dsDNA, one strand shown. An outline of the steps: as §1

A further experiment addresses T9, SPDEF (Homo sapiens, UniProt O95238 1-335).
T9 sequence: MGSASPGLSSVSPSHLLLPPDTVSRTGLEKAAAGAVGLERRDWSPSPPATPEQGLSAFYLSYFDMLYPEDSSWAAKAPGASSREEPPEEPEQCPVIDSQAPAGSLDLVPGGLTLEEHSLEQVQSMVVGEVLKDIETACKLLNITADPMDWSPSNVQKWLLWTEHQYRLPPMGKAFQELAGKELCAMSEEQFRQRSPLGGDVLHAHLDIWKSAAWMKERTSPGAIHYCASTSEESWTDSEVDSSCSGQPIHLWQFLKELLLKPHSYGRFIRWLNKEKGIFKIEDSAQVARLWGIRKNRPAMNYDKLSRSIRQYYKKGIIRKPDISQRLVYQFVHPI
Particulars: protein: recombinant; tags: N-terminal GST; dsDNA, one strand shown. A digest of the protocol:
as §1

For another experiment, the target named is T10, ETV7 (Homo sapiens, UniProt Q9Y603 1-341).
T10 sequence: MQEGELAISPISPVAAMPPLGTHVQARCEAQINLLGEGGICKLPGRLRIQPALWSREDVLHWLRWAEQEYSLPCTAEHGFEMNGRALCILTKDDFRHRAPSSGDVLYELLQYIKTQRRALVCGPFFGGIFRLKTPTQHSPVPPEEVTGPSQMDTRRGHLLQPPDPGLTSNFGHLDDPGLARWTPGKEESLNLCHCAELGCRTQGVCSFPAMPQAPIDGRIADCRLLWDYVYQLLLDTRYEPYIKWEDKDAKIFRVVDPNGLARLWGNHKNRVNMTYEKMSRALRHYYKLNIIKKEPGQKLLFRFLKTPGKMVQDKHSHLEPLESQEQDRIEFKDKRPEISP
Particulars: protein: recombinant; tags: N-terminal GST; dsDNA, one strand shown. A digest of the protocol:
as §1

Another experiment deals with T11, ELF5 (Homo sapiens, UniProt Q9UKW6-2 1-255).
T11 sequence: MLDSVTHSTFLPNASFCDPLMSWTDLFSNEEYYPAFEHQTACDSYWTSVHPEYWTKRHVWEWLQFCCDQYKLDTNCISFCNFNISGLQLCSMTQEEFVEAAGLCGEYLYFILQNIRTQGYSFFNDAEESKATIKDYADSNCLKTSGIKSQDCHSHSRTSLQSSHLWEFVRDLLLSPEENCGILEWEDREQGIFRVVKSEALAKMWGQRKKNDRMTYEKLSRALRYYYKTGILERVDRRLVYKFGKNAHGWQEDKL
Particulars: protein: recombinant; tags: N-terminal GST; dsDNA, one strand shown. An outline of the steps:
as §1

A further experiment concerns the target T12, ETV3 (Homo sapiens, UniProt P41162-2 1-143).
T12 sequence: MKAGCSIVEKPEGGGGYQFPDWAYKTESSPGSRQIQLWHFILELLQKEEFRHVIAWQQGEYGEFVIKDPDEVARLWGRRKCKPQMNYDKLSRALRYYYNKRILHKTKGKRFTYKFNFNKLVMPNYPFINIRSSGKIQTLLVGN
Particulars: protein: recombinant; tags: N-terminal GST; dsDNA, one strand shown. An outline of the steps:
as §1

Another experiment concerns the target ETV6 (Homo sapiens, UniProt P41212 1-452). Particulars: protein: recombinant; tags: N-terminal GST; dsDNA, one strand shown. A digest of the protocol:
as §1

ELF4, sequence (Q99607 whole entry): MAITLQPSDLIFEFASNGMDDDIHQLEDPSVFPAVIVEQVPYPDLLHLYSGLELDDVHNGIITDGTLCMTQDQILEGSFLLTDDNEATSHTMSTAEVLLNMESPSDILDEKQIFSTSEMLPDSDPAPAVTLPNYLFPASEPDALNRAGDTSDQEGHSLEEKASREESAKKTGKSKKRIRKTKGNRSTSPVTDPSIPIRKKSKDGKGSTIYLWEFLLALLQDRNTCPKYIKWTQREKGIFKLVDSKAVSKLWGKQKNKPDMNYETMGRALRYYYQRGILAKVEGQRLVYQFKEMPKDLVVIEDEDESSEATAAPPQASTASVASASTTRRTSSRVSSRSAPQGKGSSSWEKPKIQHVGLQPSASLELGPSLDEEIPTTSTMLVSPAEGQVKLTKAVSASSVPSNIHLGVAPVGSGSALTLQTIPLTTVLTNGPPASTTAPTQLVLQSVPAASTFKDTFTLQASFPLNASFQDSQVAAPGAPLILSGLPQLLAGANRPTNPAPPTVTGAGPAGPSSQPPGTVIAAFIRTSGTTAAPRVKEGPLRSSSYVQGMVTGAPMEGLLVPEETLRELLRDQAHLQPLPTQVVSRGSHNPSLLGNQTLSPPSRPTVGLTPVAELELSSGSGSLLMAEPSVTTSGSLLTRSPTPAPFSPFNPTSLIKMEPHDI
ETV1, sequence (P50549 whole entry): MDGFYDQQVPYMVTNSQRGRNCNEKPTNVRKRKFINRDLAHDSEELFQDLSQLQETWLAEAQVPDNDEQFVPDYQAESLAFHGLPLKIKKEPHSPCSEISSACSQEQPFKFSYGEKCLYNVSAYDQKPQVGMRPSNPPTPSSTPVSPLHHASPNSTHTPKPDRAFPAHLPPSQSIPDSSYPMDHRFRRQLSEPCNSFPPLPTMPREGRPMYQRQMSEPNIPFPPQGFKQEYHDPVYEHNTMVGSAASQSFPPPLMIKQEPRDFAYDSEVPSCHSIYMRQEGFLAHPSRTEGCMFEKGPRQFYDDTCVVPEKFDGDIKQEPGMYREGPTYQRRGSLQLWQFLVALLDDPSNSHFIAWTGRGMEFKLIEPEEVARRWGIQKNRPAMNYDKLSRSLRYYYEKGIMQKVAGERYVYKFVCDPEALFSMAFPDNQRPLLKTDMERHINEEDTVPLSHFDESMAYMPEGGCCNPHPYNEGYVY
CRX, sequence (O43186 whole entry): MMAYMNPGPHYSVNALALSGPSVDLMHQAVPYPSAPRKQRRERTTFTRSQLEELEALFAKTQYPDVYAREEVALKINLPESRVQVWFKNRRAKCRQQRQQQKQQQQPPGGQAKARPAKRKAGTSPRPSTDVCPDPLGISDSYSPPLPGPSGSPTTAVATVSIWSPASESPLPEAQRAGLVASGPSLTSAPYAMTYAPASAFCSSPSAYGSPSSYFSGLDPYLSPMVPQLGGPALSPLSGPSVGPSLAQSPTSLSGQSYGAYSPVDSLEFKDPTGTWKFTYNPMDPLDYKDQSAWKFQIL
HSF1, sequence (Q00613 whole entry): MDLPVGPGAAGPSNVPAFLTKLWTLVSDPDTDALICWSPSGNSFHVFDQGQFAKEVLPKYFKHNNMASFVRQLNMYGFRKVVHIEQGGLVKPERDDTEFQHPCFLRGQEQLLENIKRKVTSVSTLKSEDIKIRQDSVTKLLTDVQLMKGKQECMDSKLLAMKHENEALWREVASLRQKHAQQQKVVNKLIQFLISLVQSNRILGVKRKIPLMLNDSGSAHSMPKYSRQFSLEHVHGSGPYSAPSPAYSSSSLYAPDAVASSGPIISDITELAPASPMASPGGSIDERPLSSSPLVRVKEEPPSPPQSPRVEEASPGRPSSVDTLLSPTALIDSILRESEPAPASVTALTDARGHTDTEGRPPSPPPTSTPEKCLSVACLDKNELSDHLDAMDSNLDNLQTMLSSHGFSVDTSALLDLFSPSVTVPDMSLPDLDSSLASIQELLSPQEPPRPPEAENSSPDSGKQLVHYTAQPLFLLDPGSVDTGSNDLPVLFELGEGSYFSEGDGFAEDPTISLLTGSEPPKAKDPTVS
ETV5, sequence (P41161 whole entry): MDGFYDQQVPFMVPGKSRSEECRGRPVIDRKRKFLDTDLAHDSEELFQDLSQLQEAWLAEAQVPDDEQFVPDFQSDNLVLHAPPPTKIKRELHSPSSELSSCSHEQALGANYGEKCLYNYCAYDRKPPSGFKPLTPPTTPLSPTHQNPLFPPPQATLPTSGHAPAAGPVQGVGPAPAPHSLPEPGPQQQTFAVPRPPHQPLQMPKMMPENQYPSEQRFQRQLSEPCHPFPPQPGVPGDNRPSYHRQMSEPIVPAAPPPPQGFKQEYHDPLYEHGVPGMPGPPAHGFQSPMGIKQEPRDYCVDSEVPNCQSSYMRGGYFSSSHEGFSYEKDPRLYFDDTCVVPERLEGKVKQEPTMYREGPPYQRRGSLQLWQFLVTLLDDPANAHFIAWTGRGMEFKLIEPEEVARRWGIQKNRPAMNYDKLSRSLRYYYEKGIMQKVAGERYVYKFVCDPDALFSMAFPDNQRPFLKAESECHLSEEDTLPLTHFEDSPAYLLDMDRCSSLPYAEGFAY
ETV6, sequence (P41212 whole entry): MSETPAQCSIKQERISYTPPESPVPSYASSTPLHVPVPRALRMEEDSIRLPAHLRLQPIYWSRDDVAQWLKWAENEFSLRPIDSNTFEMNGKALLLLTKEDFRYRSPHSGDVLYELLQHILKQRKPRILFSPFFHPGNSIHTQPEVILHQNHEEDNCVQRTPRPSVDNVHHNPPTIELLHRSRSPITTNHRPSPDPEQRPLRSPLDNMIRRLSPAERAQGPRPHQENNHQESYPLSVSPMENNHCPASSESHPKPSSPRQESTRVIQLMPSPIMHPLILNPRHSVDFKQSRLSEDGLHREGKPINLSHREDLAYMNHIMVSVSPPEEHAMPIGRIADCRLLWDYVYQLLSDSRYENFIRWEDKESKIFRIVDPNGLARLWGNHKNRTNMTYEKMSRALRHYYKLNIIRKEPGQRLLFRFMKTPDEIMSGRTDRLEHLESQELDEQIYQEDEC

As for TGCTCT, the binding signal was 1.37 fold enrichment (6-mer frequency, TF over GST control) in the experiment with FEV; 1.37 fold enrichment (6-mer frequency, TF over GST control) with ETV5; 1.3 fold enrichment (6-mer frequency, TF over GST control) with HSF1; 1.2 fold enrichment (6-mer frequency, TF over GST control) with SPIC; 1.36 fold enrichment (6-mer frequency, TF over GST control) with ELF4; 1.38 fold enrichment (6-mer frequency, TF over GST control) with ELK4. Besides, the binding signal with ETV2 is 1.47 fold enrichment (6-mer frequency, TF over GST control); with ELF3 it was 1.36 fold enrichment (6-mer frequency, TF over GST control); in the experiment with CRX it was 1.24 fold enrichment (6-mer frequency, TF over GST control); with ETV1 it was 1.33 fold enrichment (6-mer frequency, TF over GST control); with ERF, 1.35 fold enrichment (6-mer frequency, TF over GST control); with ETV3L, 1.37 fold enrichment (6-mer frequency, TF over GST control). Also, the binding signal was 1.4 fold enrichment (6-mer frequency, TF over GST control) with ETS2; 1.17 fold enrichment (6-mer frequency, TF over GST control) with SPDEF; 1.24 fold enrichment (6-mer frequency, TF over GST control) in the experiment with ETV7; 1.27 fold enrichment (6-mer frequency, TF over GST control) with ELF5; 1.29 fold enrichment (6-mer frequency, TF over GST control) in the experiment with ETV3; 1.31 fold enrichment (6-mer frequency, TF over GST control) with ETV6.
